# High-throughput results (PubChem BioAssay)
# TDP1 cell noCPT: qHTS for Inhibitors of human tyrosyl-DNA phosphodiesterase 1 (TDP1): qHTS in cells in absence of CPT. DT40 Tdp1-/- hTDP1 cells, no CPT, ATP luminescence, 48 h. Potency, µM (top dose mostly 46.2 µM), without a hit: at the top dose activity change, negative = growth inhibition, usual class: inhibitors. hit rate 15% among 420,000; also: potency is read from the fitted curve at half-maximal effect; nearly all actives have a fitted effect of over 55% in size
#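 Cells were dispensed at 400 per well, compounds added by pin tool, plates incubated ≥48 hr at 37 °C, then CellTiter-Glo added for 30 min at room temperature before luminescence reading. Line: DT40 Tdp1-/- complemented with hTDP1; camptothecin omitted.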
# HT1080 IDH1KD tx: qHTS for induction of synthetic lethality in tumor cells producing 2HG: qHTS for the HT-1080-IDH1KD cell line | HT-1080 IDH1 knockdown viability, ATP luminescence, 48 h | Potency, µM (series often up to 46.1 µM), without a hit: at the highest dose activity, negative = toxicity, usual class: cytotoxic | hit rate 2% among 360,000;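 also: potency is read from the fitted curve at half-maximal effect; 0% = DMSO wells and -100% = cell-free medium wells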
#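 % activity derives from luminescence (CellTiter-Glo), normalised to DMSO and no-cell wells. HT-1080-IDH1KD cells, 750/well, had 48 h compound exposure at 37 °C.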
# HT1080-NT tox: qHTS for induction of synthetic lethality in tumor cells producing 2HG: qHTS for the HT-1080-NT fibrosarcoma cell line; HT-1080-NT fibrosarcoma viability, CellTiter-Glo ATP luminescence, 48 h; Potency, µM (doses to about 46.1 µM), for the others: at the highest dose activity, negative = less viability, hits mostly cytotoxic; hit rate 1.6% among 360,000; AID 686970, 2013;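 also: NT is the 2HG producing partner of a matched IDH1 knockdown line; potency is read from the fitted curve at half-maximal effect; 0% = DMSO-treated cells and -100% = media-only wells without cells; nearly all actives have a fitted effect of over 55% in size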
#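 Toxicity toward the 2HG-producing NT line was scored as %Activity, normalised to DMSO and no-cell wells, from CellTiter-Glo luminescence after 48 hours' treatment.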
# IL-1B inflam inh: qHTS for Inhibitors of Inflammasome Signaling: IL-1-beta AlphaLISA Primary Screen. THP-1 LPS/ATP IL-1B secretion, AlphaLISA, 16 h; active compounds read low. activity change, % at 57.5 µM. hit rate 4.7% among 360,000. AID 743279, 2014; in the data active = activity change below about -50%; inconclusive = mostly about -30% to -49%
#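 THP-1 cells pretreated 1 hr with compounds (up to 57.5 uM final), then stimulated with LPS (250 ng/mL final) plus ATP (1.25 mM final); secreted IL-1B measured by AlphaLISA after 16 hr, decreased signal indicating inhibition.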
# DT40 TDP1 CPT: qHTS for Inhibitors of human tyrosyl-DNA phosphodiesterase 1 (TDP1): qHTS in cells in presence of CPT; chicken DT40 Tdp1-/-;hTDP1 cells + 20 nM CPT, ATP luminescence, 48 h; Potency, µM (top dose mostly 46.2 µM), inactives show at the highest dose activity change, negative = growth inhibition, usual class: inhibitors; hit rate 12% among 420,000; AID 686979, 2013; also: potency is read from the fitted curve at half-maximal effect; nearly all actives have a fitted effect of over 55% in size
#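 Chicken DT40 Tdp1-/- cells complemented with human TDP1, 400 cells/well, exposed to compounds plus 20 nM camptothecin for at least 48 h at 37 C; viability read as ATP content by CellTiter-Glo luminescence.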
# An asterisk follows results filed as active; ? = inconclusive; nt = no result shown. Shown are actives, neighbours in structure and some others; about 19% of the full set was active somewhere. Unless noted, calls follow the shape of the dose curve; as a rule, active = well fitted curve in the direction sought with a large enough effect; inconclusive = small, poorly fitted or top-dose-only effect, or another doubt; inactive = no such curve, though single readings can be large; an effect the other way counts as inactive or inconclusive. Unless noted, % is scaled to controls: 0 for no effect and ±100 for the full control effect.
SMILES,TDP1 cell noCPT,HT1080 IDH1KD tx,HT1080-NT tox,IL-1B inflam inh,DT40 TDP1 CPT
Cc1sc2ncnc(NCc3ccccc3)c2c1C,15µM*,-25%,-29%,-68*,13µM*
COc1cc(OC)c(C=CC(=O)c2ccccc2O)c(OC)c1,?,?,-11%,-59*,?
CC(=O)c1c(C)[nH]c(C(=O)Nc2cccc(S(=O)(=O)N3CCCC3)c2)c1C,?,0%,3%,10,?
O=C(Nc1cc(Cl)ccc1C(=O)O)c1ccc(CN2C(=O)c3ccccc3C2=O)cc1,-3%,-5%,?,27,19%
CCN(CC(=O)NCc1ccc(F)cc1)C(=O)c1cccc(S(=O)(=O)N(C)c2ccc(OC)cc2)c1,?,0%,1%,0,?
Cc1cccc(Oc2ccc(NC(=O)C3CC=CCC3C(=O)O)cc2)c1 (configuration not stated),2.1µM*,-9%,-2%,22,-29%
O=C(c1ccc(C(=O)N2CCCc3ccccc32)s1)N1CCCc2ccccc21,?,1%,23%,-52*,?
CC1(C(=O)NS(=O)(=O)C2CC2)CCN(C(=O)c2ccccc2OC(F)(F)F)C1 (configuration not stated),0%,-4%,-3%,4,-4%
CC(=O)Nc1cccc(Oc2ccc3c(c2)C(=O)NC3=O)c1,1%,7%,5%,10,-20%
CCC1CCCCN1S(=O)(=O)c1ccc2c(c1)CCN2C(=O)C1CCC1 (configuration not stated),?,?,?,-15,?
COc1cccc(N(C(=O)c2snc(C(N)=O)c2N)C(C(=O)NCC2CCCO2)c2cccs2)c1 (configuration not stated),16µM*,1%,-24%,-3,?
CC(C)c1ccc(NC(=O)c2cccn2-c2nnc(N3CCCCC3)s2)cc1,?,nt,nt,nt,18µM*
CCOc1ccc(-c2nc(C#N)c(N3CCCCCC3)o2)cc1,?,7%,-13%,-61*,21µM*
O=C1CN(C(=O)COc2ccc(Cl)cc2Cl)C(c2ccc(F)cc2)c2cc(F)ccc2N1 (configuration not stated),?,nt,nt,nt,21µM*
COCC(=O)N1CCC(n2nccc2NC(=O)CCOc2ccccc2)CC1,-5%,7%,1%,4,0%
COc1ccc(C2N(C(=O)c3ccccc3)CCN2C(=O)c2ccc(C)cc2)cc1 (configuration not stated),?,-23%,0%,-13,29µM*
Cc1ccccc1-c1cnc2c(c1)C(=O)N([C@H](C)CO)C[C@@H](C)[C@H](CN(C)C(=O)c1ccncc1)O2,5%,10%,11%,-6,5%
Cc1ccccc1Cn1c(=N)n(CC(=O)c2ccco2)c2ccccc21,16µM*,?,?,-22,23µM*
CNC(=S)N/N=C(\C)c1ccc(Cl)c(Cl)c1,5.2µM*,-3%,-3%,-12,4.1µM*
O=C1CCCC2=C1C(c1cccs1)n1nc(SCc3ccccc3F)nc1N2 (configuration not stated),23µM*,-17%,-4%,-5,12µM*
CC(C)N1CCc2c(sc(NC(=O)Cc3ccccc3)c2C(N)=O)C1,-22%,9%,7%,?,-7%
C=CCOC(=O)C1=C[C@H](c2ccc3c(c2)OCO3)C[C@H](OCCCCO)O1,-15%,2%,0%,16,-5%
Cc1ccc(/C=C2\SC(=S)N(CCC(=O)Nc3cccnc3)C2=O)cc1,-27%,-3%,-4%,8,-15%
Cc1cc(S(=O)(=O)c2ccc([N+](=O)[O-])cn2)ccc1Br,0.33µM*,3.7µM*,2.3µM*,-106*,0.33µM*
CC(C)CN(CC(C)C)c1nn[nH]n1,-17%,-1%,15%,10,14%
SMILES,TDP1 cell noCPT,HT1080 IDH1KD tx,HT1080-NT tox,IL-1B inflam inh,DT40 TDP1 CPT
Cc1c(C(=O)N(Cc2cccc(Cl)c2)Cc2ccco2)oc2ccccc12,-24%,nt,nt,nt,?
COc1ccc(CSc2nc3ccncc3n2Cc2nc(-c3ccc(OC)c(OC)c3)oc2C)cc1,?,nt,nt,nt,26µM*
Cc1c(NC(=O)C(F)(F)F)ccc2nc3c(=O)n(C)c(=O)n(C)c3nc12,16µM*,nt,nt,nt,?
O=C(Nc1ccc(N2CCN(C(=O)c3cccs3)CC2)cc1)c1ccc(F)cc1,23µM*,3%,0%,nt,-25%
Cc1cc(S(=O)(=O)Nc2ccc(C(=O)NCc3cccnc3)cc2)ccc1F,-19%,-4%,-1%,0,-14%
Cc1ccc(NC(=O)CSc2nn(-c3ccc(Cl)cc3)c(=S)s2)cc1S(=O)(=O)N(C)C,?,?,-5%,15,9.2µM*
COc1ccc(NC(=O)CN(C)C(=O)c2ccc(N3CCCCC3)c([N+](=O)[O-])c2)cc1,15µM*,-2%,-1%,-2,?
COC(=O)c1ccc(Sc2ccc(C)cc2)c(N)c1,-24%,5%,13%,-9,?
O=C(Nc1cc(C(F)(F)F)cc(C(F)(F)F)c1)[C@H]1O[C@@H](n2ccc(=O)[nH]c2=O)[C@H](O)[C@@H]1O,-28%,-10%,-7%,6,-28%
CCOC(=O)N1CCN(C(=O)c2ccc3[nH]c(C)c(C)c3c2)CC1,-27%,5%,-1%,-6,-23%
COc1ccc(CNC(=O)c2csc(Cc3ccc(Cl)cc3)n2)cc1,-20%,-2%,0%,-55*,-18%
COc1cc(C(=O)NC2CCN(CC(=O)Nc3cccc(C)c3C)CC2)cc(OC)c1OC,?,2%,-13%,-4,18µM*
COc1ccc(NC(=O)c2nc3nc(C)cc(C(F)F)n3n2)c(C)c1,-1%,nt,nt,nt,-4%
CCCCN(C=O)c1c(CC)nc2ccc(C(=O)N3CCCCC3)cn12,8%,2%,17%,-2,?
C=CCN(c1ccccc1)S(=O)(=O)c1cccc(C(=O)Nc2ccc(N3CCOCC3)cc2)c1,2.6µM*,?,-15%,0,9.2µM*
Cc1ccc(NC(=O)COC(=O)C(NS(=O)(=O)c2ccc(Cl)cc2)C(C)O)cc1C (configuration not stated),?,1%,1%,?,26µM*
CCN(C(=O)CSc1nc(-c2cccs2)nc2ccccc12)C1CCS(=O)(=O)C1 (configuration not stated),?,-7%,-9%,-93*,?
Cc1nnc2c3ccccc3nc(Nc3ccc(F)cc3Cl)n12,-28%,nt,nt,nt,-19%
COc1ccc(OC)c(C(=O)Nc2ccc3[nH]ccc3c2)c1,-2%,9%,-1%,-13,-1%
